Several values for one entry are separate records, joined by “and”; a condition that tells them apart may be missing. Equal entries are not always repeated. Some structures have more than one record in an assay (separate samples or runs), and their calls can disagree. Activity calls are given as the source filed them. Where a call stands in place of a potency, no number is given. Unless noted, calls follow the shape of the dose curve; as a rule, active = well fitted curve in the direction sought with a large enough effect in the repeat runs; inconclusive = weak or mixed curves; inactive = no such curve, though single readings can be large; an effect the other way counts as inactive or inconclusive.
How the values were obtained:
[1] = qHTS assay to test for compound auto fluorescence at 535 nm (green) in HEK293 cells (AID 720680)
[2] = qHTS assay to test for compound auto fluorescence at 460 nm (blue) in HEK293 cell free culture (AID 720681)
Summary of the method: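 Blue fluorescence (Ex 405/Em 460 nm, triamterene-equivalent) was read immediately after pin transfer of compound or DMSO into medium (DMEM, 10% FBS) without cells.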

[3] = qHTS assay to test for compound auto fluorescence at 535 nm (green) in HEK293 cell free culture (AID 720682)
Summary of the method: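 Green-channel intensity (Ex/Em 485/535 nm) was recorded from compound-treated wells containing only DMEM with 10% FBS. Fluorescein provided the equivalency standard.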

[4] = qHTS assay to test for compound auto fluorescence at 590 nm (red) in HEK293 cell free culture (AID 720683)
Summary of the method: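 Red-channel autofluorescence of compounds in culture medium (DMEM, 10% FBS), no cells, measured at 540/590 nm. Rose Bengal sodium is the reference fluorophore for equivalence.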

[5] = qHTS assay to test for compound auto fluorescence at 590 nm (red) in HepG2 cell free culture (AID 720684)
Summary of the method: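 Steps: dispense MEM/10% FBS medium, no cells; pin compound or DMSO vehicle; read red channel, Ex/Em 540/590 nm. Output given as Rose Bengal sodium equivalents.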

[6] = qHTS assay to test for compound auto fluorescence at 460 nm (blue) in HepG2 cell free culture (AID 720685)
Summary of the method: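 Compound (23 nL) or DMSO pinned into cell-free MEM with 10% FBS; blue fluorescence read at 405/460 nm excitation/emission, expressed as auto-fluorescence equivalency to triamterene.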

[7] = qHTS assay to test for compound auto fluorescence at 535 nm (green) in HepG2 cell free culture (AID 720686)
[8] = qHTS assay to test for compound auto fluorescence at 460 nm (blue) in HepG2 cells (AID 720687)
Summary of the method: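 Blue-channel autofluorescence (Ex/Em 405/460 nm, triamterene-equivalent) was measured after 1 hr compound exposure at 37 C, 5% CO2. Cells were HepG2, plated overnight at 37 C in MEM plus 10% FBS.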

[9] = target: Glucocorticoid receptor (Homo sapiens) (UniProt P04150); assay: qHTS assay to identify small molecule agonists of the glucocorticoid receptor (GR) signaling pathway (AID 720691; active = well fitted activation curve with a large enough effect in the signal ratio in the repeat runs, not every such curve was filed as active; inconclusive = weak or mixed curves, or effect the other way; inactive = no such curve, though single readings can be large or run the other way; the % refers to the signal ratio; also: potency is read from the fitted curve at half-maximal effect)
Sequence of Glucocorticoid receptor (Homo sapiens) (P04150 whole entry, looked up): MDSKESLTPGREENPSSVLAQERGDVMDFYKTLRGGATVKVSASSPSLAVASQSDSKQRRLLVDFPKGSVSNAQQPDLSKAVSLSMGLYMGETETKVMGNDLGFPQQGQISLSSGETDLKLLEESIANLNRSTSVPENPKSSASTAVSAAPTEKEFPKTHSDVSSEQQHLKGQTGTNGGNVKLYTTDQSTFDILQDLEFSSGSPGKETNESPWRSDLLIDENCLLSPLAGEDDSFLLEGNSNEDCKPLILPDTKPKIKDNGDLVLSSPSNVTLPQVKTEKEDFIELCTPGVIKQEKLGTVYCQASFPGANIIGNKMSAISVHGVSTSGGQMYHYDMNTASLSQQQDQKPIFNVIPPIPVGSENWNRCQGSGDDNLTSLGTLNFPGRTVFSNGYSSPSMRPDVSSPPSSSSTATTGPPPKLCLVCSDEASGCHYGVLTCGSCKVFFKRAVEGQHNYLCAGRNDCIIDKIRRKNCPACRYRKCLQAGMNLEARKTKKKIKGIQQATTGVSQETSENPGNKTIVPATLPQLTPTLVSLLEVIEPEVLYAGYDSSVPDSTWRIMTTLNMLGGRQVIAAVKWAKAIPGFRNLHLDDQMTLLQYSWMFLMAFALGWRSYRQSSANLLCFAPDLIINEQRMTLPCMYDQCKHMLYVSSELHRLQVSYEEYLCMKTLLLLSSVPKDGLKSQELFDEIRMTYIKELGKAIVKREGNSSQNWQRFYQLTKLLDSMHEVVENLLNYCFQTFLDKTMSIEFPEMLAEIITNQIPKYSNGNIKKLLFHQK
Summary of the method: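 Agonist mode in a HeLa line carrying a GRE-controlled beta-lactamase reporter. Compounds act for 18 h at 37 C before a 2 h room-temperature FRET substrate step and fluorescence reading.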

[10] = target: Glucocorticoid receptor (Homo sapiens) (UniProt P04150); assay: qHTS assay to identify small molecule antagonists of the glucocorticoid receptor (GR) signaling pathway (AID 720692; active = well fitted inhibition curve with a large enough effect in the signal ratio in the repeat runs, not every such curve was filed as active; inconclusive = weak or mixed curves, or effect the other way; inactive = no such curve, though single readings can be large or run the other way; the % refers to the signal ratio)
Summary of the method: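 Cells plated, rested 4 h at 37 C/5% CO2; compounds in DMSO pin-transferred; dexamethasone added to 5 nM final; 18 h at 37 C; B/G FRET substrate added, 2 h room temperature; fluorescence measured.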

[11] = qHTS assay to identify small molecule antagonists of the glucocorticoid receptor (GR) signaling pathway - cell viability counter screen (AID 720693); also: nearly all actives have a fitted effect of over 55% in size
[12] = qHTS assay for identifying genotoxic compounds that show differential cytotoxicity against isogenic chicken DT40 cell lines with known DNA damage response pathways - wild type cell line (AID 743012); also: nearly all actives have a fitted effect of over 60% in size; also: potency is read from the fitted curve at half-maximal effect
Summary of the method: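 Cells (DT40 wild type, 300/well) are treated with DMSO-dissolved compounds after a ~0.5 h pre-incubation and kept 40 h at 37 C/5% CO2. Viability is then measured by CellTiter-Glo luminescence following 30 min at room temperature.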

[13] = qHTS assay for identifying genotoxic compounds that show differential cytotoxicity against isogenic chicken DT40 cell lines with known DNA damage response pathways - Rev3 mutant cell line (AID 743014); also: nearly all actives have a fitted effect of over 55% in size; also: potency is read from the fitted curve at half-maximal effect
[14] = qHTS assay to identify small molecule antagonists of the androgen receptor (AR) signaling pathway - cell viability counter screen (AID 743033; also: nearly all actives have a fitted effect of over 45% in size)
[15] = target: Androgen receptor (Homo sapiens) (UniProt P10275); assay: qHTS assay to identify small molecule antagonists of the androgen receptor (AR) signaling pathway (AID 743035; active = well fitted inhibition curve with a large enough effect in the signal ratio in the repeat runs, not every such curve was filed as active; inconclusive = weak or mixed curves, or effect the other way; inactive = no such curve, though single readings can be large or run the other way; the % refers to the signal ratio)
Sequence of Androgen receptor (Homo sapiens) (P10275 whole entry, looked up): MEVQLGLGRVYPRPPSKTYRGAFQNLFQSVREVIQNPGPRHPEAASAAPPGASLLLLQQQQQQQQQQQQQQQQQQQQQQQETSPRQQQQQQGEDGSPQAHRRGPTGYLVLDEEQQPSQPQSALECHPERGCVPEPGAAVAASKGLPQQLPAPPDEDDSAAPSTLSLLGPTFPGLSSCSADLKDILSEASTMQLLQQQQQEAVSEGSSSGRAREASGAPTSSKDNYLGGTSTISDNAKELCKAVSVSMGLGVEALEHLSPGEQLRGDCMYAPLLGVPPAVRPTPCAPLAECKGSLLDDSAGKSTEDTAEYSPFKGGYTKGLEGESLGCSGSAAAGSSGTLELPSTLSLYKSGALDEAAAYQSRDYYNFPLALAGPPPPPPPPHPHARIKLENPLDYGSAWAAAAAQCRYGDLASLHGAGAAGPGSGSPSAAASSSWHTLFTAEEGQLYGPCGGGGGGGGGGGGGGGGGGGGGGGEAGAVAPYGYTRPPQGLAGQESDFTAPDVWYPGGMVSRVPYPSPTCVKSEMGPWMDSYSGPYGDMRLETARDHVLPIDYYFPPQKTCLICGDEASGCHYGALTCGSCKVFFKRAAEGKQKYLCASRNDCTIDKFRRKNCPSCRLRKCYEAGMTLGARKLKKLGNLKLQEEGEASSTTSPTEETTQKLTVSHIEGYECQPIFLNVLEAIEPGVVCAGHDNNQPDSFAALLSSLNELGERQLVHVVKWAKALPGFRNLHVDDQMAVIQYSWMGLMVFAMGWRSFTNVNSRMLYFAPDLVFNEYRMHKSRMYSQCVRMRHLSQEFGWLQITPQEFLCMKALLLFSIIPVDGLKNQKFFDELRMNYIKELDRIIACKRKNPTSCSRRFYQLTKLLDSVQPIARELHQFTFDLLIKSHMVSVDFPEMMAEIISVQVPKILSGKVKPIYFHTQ
Summary of the method: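 Antagonism is scored as loss of R1881-driven beta-lactamase reporter expression in HEK293 cells carrying the reporter under a UAS element, after 16 h co-treatment at 37C and a 2 h room-temperature FRET substrate read.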

[16] = target: Androgen receptor (Homo sapiens) (UniProt P10275); assay: qHTS assay to identify small molecule agonists of the androgen receptor (AR) signaling pathway (AID 743036; active = well fitted activation curve with a large enough effect in the signal ratio in the repeat runs, with a control signal flat, not every such curve was filed as active; inconclusive = weak or mixed curves, or effect the other way; inactive = no such curve, though single readings can be large or run the other way; the % refers to the signal ratio)
Summary of the method: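 Cell-based FRET reporter assay: HEK293 line with a UAS-beta-lactamase construct, compounds added in DMSO, 16 h exposure at 37C, then 2 h substrate step at room temperature and fluorescence intensity read.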

[17] = target: Androgen receptor (Homo sapiens) (UniProt P10275); assay: qHTS assay to identify small molecule agonists of the androgen receptor (AR) signaling pathway using the MDA cell line (AID 743040; also: nearly all actives have a fitted effect of over 20% in size)
Summary of the method: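 Cells plated, 5 h at 37C/0% CO2; compound or DMSO pinned; 16 h at 37C; ONE-Glo added; luminescence measured after 30 min at room temperature. Reporter line: MDA-kb2 with MMTV-luciferase responsive to AR and GR.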

[18] = qHTS assay to identify small molecule antagonists of the androgen receptor (AR) signaling pathway using the MDA cell line - cell viability counter screen (AID 743041; also: nearly all actives have a fitted effect of over 45% in size)
Summary of the method: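 Cells were plated at 3,000 per well and left 5 h. Compounds in DMSO were then pinned in, followed by R1881. After 16 h at 37C, CellTiter-Fluor fluorescence gave viability.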

[19] = target: Androgen receptor (Homo sapiens) (UniProt P10275); assay: qHTS assay to identify small molecule antagonists of the androgen receptor (AR) signaling pathway using the MDA cell line (AID 743042; also: nearly all actives have a fitted effect of over 55% in size)
Summary of the method: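 Antagonist mode: compounds plus R1881 agonist added to MDA-kb2 AR-luc cells, incubated 16 h at 37C. Luciferase reporter luminescence quantified, with multiplexed CellTiter-Fluor readout for cell viability.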

[20] = qHTS assay for identifying genotoxic compounds that show differential cytotoxicity against isogenic chicken DT40 cell lines with known DNA damage response pathways - Rad54/Ku70 mutant cell line (AID 743015); also: nearly all actives have a fitted effect of over 60% in size; also: potency is read from the fitted curve at half-maximal effect

CC(=O)C1(C)CC2=C(CCCC2(C)C)CC1C (stereo not given)
Potency [1]: inactive | outcome [2]: inactive | Potency [3]: inactive | Potency [4]: inactive | Potency [5]: inactive | outcome [6]: inactive | Potency [7]: inactive | outcome [8]: inactive | Potency [9]: inactive | Potency [10]: inactive | Potency [11]: inactive | Potency [12]: inactive | Potency [13]: inactive | Potency [14]: inactive | Potency [15]: inactive | outcome [16]: inactive | Potency [17]: inactive | Potency [18]: inactive | Potency [19]: inactive

c1ccc2c(c1)Oc1ccccc1S2
Potency [1]: inactive | outcome [2]: inactive | Potency [3]: inactive | Potency [4]: inactive | Potency [5]: inactive | outcome [6]: inactive | Potency [7]: inactive | outcome [8]: inactive | Potency [9]: inactive | Potency [10]: inactive | Potency [12]: inactive | Potency [13]: inactive | Potency [20]: inactive | Potency [14]: inactive | Potency [18]: inactive

c1ccc2cc(Nc3ccc(Nc4ccc5ccccc5c4)cc3)ccc2c1
Potency [1]: inactive | outcome [2]: inactive | Potency [3]: inactive | Potency [4]: inactive | Potency [5]: inactive | outcome [6]: inactive | Potency [7]: inactive | outcome [8]: inactive | Potency [9]: inactive | Potency [10]: inactive | Potency [11]: inactive | Potency [12]: inactive | Potency [13]: inactive | Potency [14]: inactive | Potency [15]: inactive | Potency [17]: inactive | Potency [18]: inactive | Potency [19]: inactive

c1ccc2c(c1)c1cccc3ccc4cccc2c4c31
Potency [1]: inactive | outcome [2]: inactive | Potency [3]: inactive | Potency [4]: inactive | Potency [5]: inactive | outcome [6]: inactive | Potency [7]: inactive | outcome [8]: inactive | Potency [9]: 48.6 µM (active) and inactive | Potency [10]: inactive | Potency [11]: inactive | Potency [12]: inactive | Potency [13]: inactive | Potency [20]: inactive | Potency [14]: inactive | Potency [17]: inactive | Potency [18]: inactive | Potency [19]: inactive

Cc1cccc(N(C)C(=S)Oc2ccc3ccccc3c2)c1
Potency [1]: inactive | outcome [2]: inactive | Potency [3]: inactive | Potency [4]: inactive | Potency [5]: inactive | fluorescence, % of fluorescent control [6]: -0.0096% [at 18.6 µM] (inactive) | Potency [7]: inactive | outcome [8]: inactive | Potency [9]: inactive | Potency [10]: inactive | Potency [11]: inactive | Potency [12]: inactive and 30.6 µM (active) | Potency [13]: inactive and 43.3 µM (active) | Potency [20]: inactive and 30.6 µM (active) | Potency [14]: inactive | Potency [18]: inactive

COc1cccc2c1C(=O)c1c(O)c3c(c(O)c1C2=O)C[C@@](O)(C(=O)CO)C[C@@H]3O[C@H]1C[C@H](N)[C@H](O)[C@H](C)O1
Potency [1]: inactive | outcome [2]: inactive | Potency [3]: inactive | Potency [4]: inactive | Potency [5]: inactive | outcome [6]: inactive | Potency [7]: inactive | outcome [8]: inactive | Potency [9]: 535 nM [inconclusive] (active) and 174 nM (active) | Potency [10]: inactive | Potency [12]: inactive and 66.8 nM (active) and 24.3 nM (active) | Potency [13]: inactive and 84.1 nM (active) and 9.7 nM (active) | Potency [20]: inactive and 10.6 nM (active) and 3.1 nM (active) | Potency [14]: inactive | Potency [18]: inactive

O=P(O)(O)O
Potency [1]: inactive | outcome [2]: inactive | Potency [3]: inactive | Potency [4]: inactive | Potency [5]: inactive | outcome [6]: inactive | Potency [7]: inactive | outcome [8]: inactive | Potency [9]: inactive | Potency [10]: inactive | Potency [12]: inactive | Potency [20]: inactive | Potency [14]: inactive | Potency [18]: inactive

— PubChem BioAssay (Tox21)
